# Results filed as inconclusive are left out. Values without a mark were called inactive. Activity calls are given as the source filed them. Calls follow the shape of the dose curve; as a rule, active = well fitted curve in the direction sought with a large enough effect in the repeat runs; inconclusive = weak or mixed curves; inactive = no such curve, though single readings can be large; an effect the other way counts as inactive or inconclusive.
# Experiment: A CellTox Green Cytotoxicity Assay to monitor cytotoxicity in HepG2 cells - 16 hour (AID 1224876); also: nearly all actives have a fitted effect of over 45% in size
# Settings: CellTox Green fluorescence; series mostly up to 76.8 µM; cytotoxicity increase: at the top concentration
# In short: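 Cells and non-lytic dye reagent are dispensed together (600 HepG2 cells/well) and incubated 5 h before DMSO compound transfer. Kinetic fluorescence is then recorded in the same wells during 40 h at 37 C.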
# % is scaled to controls: 0 for no effect and ±100 for the full control effect.
row,Compound,cytotoxicity increase
1,CN1Cc2cc(C(=O)N3CCC(C4CCNCC4)CC3)ccc2NC(CC(=O)O)C1=O (stereo unspecified),-0.0256% [at 35.3 µM]
2,COc1cc2nc(N(C)CCCNC(=O)C3CCCO3)nc(N)c2cc1OC (stereo unspecified),-2.2% [at 35.3 µM]
3,COC(C)(C)CCO,-9.38%

# Experiment: qHTS RealTime-Glo MT Cell Viability Assay in HepG2 cells - 32 hour (AID 1224877); also: nearly all actives have a fitted effect of over 55% in size; also: potency is read from the fitted curve at half-maximal effect
# Settings: RealTime-Glo luminescence; series mostly up to 76.8 µM; activity change, negative = cytotoxic: at the top concentration
# In short: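 Real-time, nonlytic viability: 600 HepG2 cells/well mixed with NanoLuc enzyme plus prosubstrate; 5 h settle, compound (DMSO) added by pintool; luminescence monitored over 40 h at 37 C.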
Compound,"activity change, negative = cytotoxic",Potency
O=C(NCC1CN(c2ccc(N3CCOCC3=O)cc2)C(=O)O1)c1ccc(Cl)s1 (stereo unspecified),-3.22% [at 35.3 µM],
CC(COCCO)OCCO (stereo unspecified),-0.65%,
CCC(C)(C)CC,-4.06%,
CCN(CC)CCNc1ccc(CNC=O)c2sc3ccc(OC)cc3c(=O)c12,,19.5 µM (active)
CC[N+](C)(CC)CCOC(=O)C(O)(c1ccccc1)C1CCCCC1 (stereo unspecified),0.273% [at 35.3 µM],
CN1CCC(N(Cc2cccs2)c2ccccc2)CC1,-2.75% [at 35.3 µM],
C=C(C)C(=O)OCC,0.447%,
NCCCN1CCOCC1,2.85%,
CC(=O)[O][Al],0.878%,
NC(=O)C(c1ccccc1)(c1ccccc1)[C@@H]1CCN(CCc2ccc3c(c2)CCO3)C1,-8.23% [at 35.3 µM],
CC(=O)[O][Al][O]C(C)=O,1.69%,
CCCCOC(=O)CCCCCCCC(=O)OCCCC,2.03%,
CCCCC(CC)COC(=O)CCCCCCCCC(=O)OCC(CC)CCCC (stereo unspecified),2.08%,
O=C(OCCCCCCOC(=O)c1ccccc1)c1ccccc1,-6.4%,
C[Si](C)(CCCN)O[Si](C)(C)CCCN,-2.82%,
Nc1cccc([N+](=O)[O-])c1,-0.326%,
NS(=O)(=O)c1ccc(N2CCCCS2(=O)=O)cc1,0.554% [at 35.3 µM],
Cc1ncc(CO)c(C=O)c1O,-0.0367% [at 35.3 µM],
OC[C@H]1O[C@@H](OCCc2ccc(O)cc2)[C@H](O)[C@@H](O)[C@@H]1O,2.65% [at 35.3 µM],
Nc1ccc([N+](=O)[O-])c(C(F)(F)F)c1,0.42% [at 35.3 µM],
O=C(O)c1nc(Cl)c(Cl)c(Cl)c1Cl,5.31%,
CC(C)OC(=O)C(C)N(C(=O)c1ccccc1)c1ccc(F)c(Cl)c1 (stereo unspecified),-13.8%,
C[C@@H](c1ncncc1F)C(O)(Cn1cncn1)c1ccc(F)cc1F (stereo partly specified),2.5% [at 35.3 µM],
OC(C#CCN1CCCC1)(c1ccccc1)c1ccccc1,-3.16% [at 35.3 µM],
CC(C)(O)c1ccc(CNC(=O)c2cccnc2Oc2ccc(F)cc2)cc1,-1.13%,
CC(CSC(=O)c1ccccc1)C(=O)N1C[C@@H](Sc2ccccc2)C[C@H]1C(=O)O (stereo partly specified),4.17% [at 15.8 µM],
CCCCC/C=C\C/C=C\CCCCCCCC(=O)NC(C)c1ccccc1 (stereo unspecified),-9.91% [at 35.3 µM],
CN1Cc2cc(C(=O)N3CCC(C4CCNCC4)CC3)ccc2NC(CC(=O)O)C1=O (stereo unspecified),1.26% [at 35.3 µM],
